Experimental data reported in PubChem BioAssay (NCI).
The panel holds about 79,000 compounds, 15% with a hit somewhere; the sample as a whole holds those more often. Calls of active or inactive are those of the source. No stated cut-off is given here; in the data, active means growth inhibition above about 70%; inactive means the rest.

Legend:
[1] = NCI Yeast Anticancer Drug Screen. Data for the rad52 strain (AID 147);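 further: 0% = growth of vehicle-treated control cultures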; details: S. cerevisiae rad52 mutant growth inhibition, hits give high values
Outline: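 Compounds are applied to a genetically defined yeast strain lacking normal DNA damage repair, and inhibition of growth is expressed relative to cultures given vehicle only.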

[2] = NCI Yeast Anticancer Drug Screen. Data for the wt1 strain (AID 149);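 further: 0% = growth of vehicle-treated wt1 cultures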; details: S. cerevisiae wt1 strain (SPY 50644) growth inhibition, hits give high values
Outline: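 Each compound is tested on wt1 yeast and the loss of growth versus vehicle gives the inhibition value.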

[3] = NCI Yeast Anticancer Drug Screen. Data for the rad50EPP+ strain (AID 151);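 further: 0% = growth of vehicle-treated control cultures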; details: S. cerevisiae rad50 mutant strain, hits give high values
Outline: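 Compounds were applied to the rad50EPP+ yeast strain, which bears a defined DNA repair alteration, and growth inhibition was determined relative to vehicle-treated cultures.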

[4] = NCI Yeast Anticancer Drug Screen. Data for the mgt1 strain (AID 153); details: S. cerevisiae mgt1 mutant growth inhibition, hits give high values
Outline: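 Strain: mgt1 yeast, one of a set carrying defined DNA damage repair or cell cycle control alterations. Compound-treated growth compared with vehicle.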

[5] = NCI Yeast Anticancer Drug Screen. Data for the rad50 strain (AID 155);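 further: 0% = growth of vehicle-only cultures of the same strain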; details: S. cerevisiae rad50 strain growth inhibition, hits give high values
Outline: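 Vehicle-treated cultures provide the reference for the growth inhibition reported for compound-exposed, repair-deficient yeast.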

[6] = NCI Yeast Anticancer Drug Screen. Data for the mec2-1 strain (AID 157); details: S. cerevisiae mec2-1 strain, hits give high values
Outline: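 Strain: mec2-1 (DNA repair/cell cycle alteration). Compound exposure, then growth measured; inhibition expressed relative to vehicle.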

[7] = NCI Yeast Anticancer Drug Screen. Data for the rad14 strain (AID 159);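 further: 0% = growth of vehicle-treated control cultures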; details: S. cerevisiae rad14 strain growth inhibition, hits give high values
Outline: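 Inhibition of growth is reported for a repair-deficient yeast mutant following compound treatment, calculated relative to cultures that received vehicle.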

[8] = NCI Yeast Anticancer Drug Screen. Data for the sgs1 mgt1 strain (AID 161);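 further: 0% = growth of cultures given vehicle only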; details: S. cerevisiae sgs1 mgt1 strain, hits give high values
Outline: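 Read-out: growth inhibition vs vehicle controls. Cells: mutant yeast strain deficient in DNA damage repair.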

[9] = NCI Yeast Anticancer Drug Screen. Data for the CLN2oe strain (AID 163);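 further: 0% = growth of vehicle-only control cultures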; details: S. cerevisiae CLN2oe strain, hits give high values
Outline: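 Growth of a genetically modified yeast strain is measured after compound exposure and compared with cultures given vehicle alone.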

[10] = NCI Yeast Anticancer Drug Screen. Data for the cln2 rad14 strain (AID 165);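 further: 0% = growth equal to vehicle treated cultures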; details: S. cerevisiae cln2 rad14 strain, hits give high values
Outline: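 Compounds are applied to the cln2 rad14 yeast strain, and growth is then compared with that of vehicle-treated cultures to give inhibition.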

[11] = NCI Yeast Anticancer Drug Screen. Data for the bub3 strain (AID 167); details: S. cerevisiae bub3 mutant strain, hits give high values
Outline: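 Mutant yeast screening strain plus compound; vehicle-treated cultures serve as the 0% inhibition reference.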

[12] = NCI Yeast Anticancer Drug Screen. Data for the wt2 strain (AID 169); details: S. cerevisiae wt2 strain growth inhibition, hits give high values
Outline: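 This strain belongs to a panel of yeast strains with defined genetic alterations in DNA damage repair or cell cycle control. Compounds are applied, and growth inhibition is measured against vehicle-treated cultures.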

[13] = NCI Yeast Anticancer Drug Screen. Data for the mlh1 strain (AID 171);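 further: 0% = growth of vehicle-treated control cultures of the same strain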; details: S. cerevisiae mlh1 strain growth inhibition, hits give high values
Outline: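 Growth of the mutant yeast strain after compound exposure, expressed as inhibition relative to vehicle-only controls.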

[14] = NCI Yeast Anticancer Drug Screen. Data for the sgs1 strain (AID 173);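 further: 0% = growth of vehicle-only control cultures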; details: S. cerevisiae sgs1 mutant, hits give high values
Outline: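 Growth of a yeast strain bearing a defined genetic alteration is measured after compound treatment. Inhibition is expressed relative to vehicle-only controls.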

[15] = NCI Yeast Anticancer Drug Screen. Data for the mlh1 rad18 strain (AID 175); details: S. cerevisiae mlh1 rad18 strain growth inhibition, hits give high values
Outline: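 Read-out is yeast growth inhibition, calculated against vehicle-only controls. The compound was applied to a strain engineered with DNA damage repair alterations.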

[16] = NCI Yeast Anticancer Drug Screen. Data for the rad18 strain (AID 177); details: S. cerevisiae rad18 mutant growth inhibition, hits give high values
Outline: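 Growth of the mutant yeast strain after compound exposure, normalised to vehicle-only cultures.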

[17] = at 5.0 µM (retest, dose inferred, filed as 0.5)
[18] = at 50.0 µM (retest, dose inferred, filed as 5.0)

Measured: growth inhibition

COC(=O)/C=C(/C(=O)OC)C(Cl)(Cl)Cl
active: [1]; at 33.0 µM 97% | [1]; at 100.0 µM 100% | [2]; at 33.0 µM 84% | [2]; at 100.0 µM 100% | [3]; at 100.0 µM 84% | [4]; at 100.0 µM 99% | [5]; at 33.0 µM 93% | [5]; [18] 88% | [5]; at 100.0 µM 99% | [6]; [18] 96% | [6]; at 100.0 µM 98% | [7]; at 33.0 µM 96% | [7]; at 100.0 µM 100% | [8]; [18] 97% | [8]; at 50.0 µM 79.9% | [9]; at 100.0 µM 99% | [10]; [18] 95% | [11]; at 33.0 µM 81% | [11]; [18] 94% | [11]; at 100.0 µM 100% | [12]; at 33.0 µM 99% | [12]; at 100.0 µM 100% | [13]; at 33.0 µM 84% | [13]; at 100.0 µM 99% | [14]; at 33.0 µM 97% | [14]; at 100.0 µM 100% | [15]; [17] 70% | [15]; [18] 97% | [16]; at 3.7 µM 87% | [16]; at 11.0 µM 95% | [16]; at 33.0 µM 98% | [16]; at 100.0 µM 99%
inactive: [1]; at 1.2 µM -32% | [1]; at 3.7 µM 7% | [1]; at 11.0 µM 47% | [2]; at 1.2 µM -1% | [2]; at 3.7 µM 4% | [2]; at 11.0 µM 34% | [3]; at 1.2 µM 4% | [3]; at 3.7 µM -9% | [3]; at 11.0 µM 24% | [3]; at 33.0 µM 61% | [4]; at 1.2 µM 3% | [4]; at 3.7 µM -3% | [4]; at 11.0 µM 5% | [4]; at 33.0 µM 59% | [5]; at 1.2 µM 1% | [5]; at 3.7 µM 4% | [5]; [17] 14% | [5]; at 11.0 µM 33% | [5]; at 50.0 µM 44.8% | [6]; at 1.2 µM 2% | [6]; at 3.7 µM 2% | [6]; [17] 7% | [6]; at 11.0 µM 6% | [6]; at 33.0 µM 44% | [6]; at 50.0 µM 22.1% | [7]; at 1.2 µM 6% | [7]; at 3.7 µM 18% | [7]; at 11.0 µM 64% | [8]; [17] 23% | [9]; at 1.2 µM -5% | [9]; at 3.7 µM -3% | [9]; at 11.0 µM 2% | [9]; at 33.0 µM 45% | [10]; [17] 9% | [10]; at 50.0 µM 67.5% | [11]; at 1.2 µM -4% | [11]; at 3.7 µM 6% | [11]; [17] -3% | [11]; at 11.0 µM 23% | [11]; at 50.0 µM -0.7% | [12]; at 1.2 µM -1% | [12]; at 3.7 µM 8% | [12]; at 11.0 µM 33% | [13]; at 1.2 µM -3% | [13]; at 3.7 µM 2% | [13]; at 11.0 µM 5% | [14]; at 1.2 µM 6% | [14]; at 3.7 µM 14% | [14]; at 11.0 µM 69% | [15]; at 50.0 µM 40.9% | [16]; at 1.2 µM 38%
